These results are taken from PubChem BioAssay.

Each structure is given as a SMILES string. Active and inactive are the calls of the source.

Assay [1] in a line: binders of probe aFSTL3 on microarray, primary screen, stem cell growth factor project, biochemical, small-molecule microarray, fluorescence 635/667 (AID 1064).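 Note: measures binding of the biotinylated anti-FSTL3 antibody to printed compounds.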 The settings on record: higher = more signal.
Assay [2] can be described thus: binders from COS7 lysate, DM2A8 probe, primary screen, torsin A project, cell lysate, small-molecule microarray, fluorescence 635/667 (AID 1065). The settings on record: higher = more signal, COS7 lysate expressing mutant human TOR1A.
Assay [3] in a line: binders of probe aFGF2 on microarray, primary screen, stem cell growth factor project, biochemical, small-molecule microarray, fluorescence 635/667 (AID 1067).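 Note: measures binding of biotinylated aFGF2 protein to printed compounds on slides; z-score merges feature fluorescence and signal-to-noise across triplicate slides.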 The note with it: higher = more signal.
Assay [4] can be described thus: binders of probe aFGF10 on microarray, primary screen, stem cell growth factor project, biochemical, small-molecule microarray, fluorescence 635/667 (AID 1071).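 Note: score merges 667 nm spot intensity and signal to noise from triplicate slides.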 The settings on record: higher = more signal.
Assay [5] concerns the target Neurogenic locus notch homolog protein 2 (Homo sapiens) (UniProt Q04721). Description: Notch2 binders on small-molecule microarrays, primary screen, biochemical, small-molecule microarray, 635 nm fluorescence, stem cell growth factors (AID 1073). The note with it: Notch2 binding, higher = more signal.
Assay [6] deals with Pro-neuregulin-1, membrane-bound isoform (Homo sapiens) (UniProt Q02297). Put plainly: NRG1 binders on small-molecule microarrays, primary screen, psychiatric disease protein project, biochemical, small-molecule microarray, fluorescence 635/667 (AID 1075).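 Note: score combines 667 nm spot fluorescence with signal to noise.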 The note with it: NRG1 binding, 635 nm fluorescence, higher = more signal.
For assay [7], the system named is Neuregulin-1 EGF-like domain. Put plainly: binders of neuregulin-1 EGF-like domain, primary screen, biochemical, small-molecule microarray, 635 nm fluorescence (AID 1081).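 Note: binding of the protein to compounds printed on small-molecule microarray slides.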 The settings on record: small-molecule microarray binding, higher = more signal.
The nature of assay [8]: FRG1 promoter luciferase signal modulators, primary screen, FRG1 inhibition for FSHD, cell-based, C2C12 myotubes, firefly/Renilla luciferase, luminescence (AID 1084). The settings on record: higher = more signal, called active from +8 up or from −8 down.
Assay [9] in a line: binders of probe aFST on microarray, primary screen, stem cell growth factor project, biochemical, small-molecule microarray, fluorescence 635/667 (AID 1086).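 Note: score merges 667 nm fluorescence with signal-to-noise of each printed compound spot.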 The note with it: higher = more signal.
Assay [10] is described as follows: binders of probe aHhip on microarray, primary screen, stem cell growth factor project, biochemical, small-molecule microarray, fluorescence 635/667 (AID 1087).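 Note: score merges spot fluorescence at 667nm with spot signal to noise ratio.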 The note with it: higher = more signal.
Assay [11] has as its system PRMT1 (protein arginine N-methyltransferase 1). Description: PRMT1 binders on small-molecule microarrays, primary screen, biochemical, small-molecule microarray, 635 nm fluorescence (AID 1088).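 Note: binding of Prmt1 protein to compounds spotted on small-molecule microarray slides.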 The settings on record: small-molecule microarray binding, higher = more signal.
The nature of assay [12]: yeast growth modulation, basal conditions, primary screen, YJM789 clinical isolate, OD600, 24 h (AID 1089).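 Note: growth of clinical yeast isolate S. cerevisiae YJM 789 seeded 1000 cells per well; test concentration not given here.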 The note with it: S. cerevisiae YJM789 growth, higher = more signal, called active from +8 up or from −8 down.
Assay [13] can be described thus: fission yeast growth modulation, primary screen, strain 972, OD600, 24 h, no modulator (AID 1090).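 Note: basal condition with compound alone and no growth modifier present; test concentration not given here.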 The settings on record: S. pombe 972 growth, higher = more signal, called active from +8 up or from −8 down.
Assay [14] can be described thus: S. cerevisiae growth modulation with rapamycin, primary screen, strain BY4716, OD600, 96 h (AID 1091). Note: test concentration not given here. The settings on record: higher = more signal, called active from +8 up or from −8 down.
The target of assay [15] is Torsin-1A-interacting protein 2 (Homo sapiens) (UniProt Q8NFQ8). Put plainly: LULL1 binders on small-molecule microarray, primary screen, cell lysate, human LULL1 lysate, 635/667 nm fluorescence (AID 1092).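 Note: probe is lysate of COS7 cells overexpressing human LULL1; score merges per-feature 667 nm fluorescence with signal-to-noise.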 The note with it: hLULL1 lysate binding, 635 nm fluorescence, higher = more signal.
Assay [16] in a line: E. coli growth modulation, two-sided OD650, primary screen, E. coli filamentation project, strain DRC41, 24 h (AID 1093).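 Note: MC1000 strain lacking acrAB efflux and sulA so SOS filamentation is blocked; test concentration not given here.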 The note with it: OD650, 24 h, higher = more signal, called active from +8 up or from −8 down.
Assay [17] can be described thus: small-molecule microarray binders of probe aLefty2, primary screen, biochemical, biotinylated probe, 635/667 nm fluorescence (AID 1094).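 Note: score merges spot fluorescence near 667 nm with spot signal-to-noise ratio.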 The settings on record: higher = more signal.
Assay [18] relates to Noggin (protein binding on small-molecule microarray). Put plainly: Noggin binders on small-molecule microarray, primary screen, biochemical, 635/667 nm fluorescence (AID 1095).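 Note: score merges 667 nm feature fluorescence with signal to noise over triplicate slides.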 The note with it: 635 nm fluorescence, higher = more signal.
Assay [19] addresses Neurogenic locus notch homolog protein 3 (Homo sapiens) (UniProt Q9UM47). Put plainly: NOTCH3 binders on small-molecule microarray, primary screen, biochemical, 635/667 nm fluorescence (AID 1096). The settings on record: NOTCH3 binding, 635 nm fluorescence, higher = more signal.
The nature of assay [20]: small-molecule microarray binders of probe aEGFR, primary screen, biochemical, biotinylated probe, 635/667 nm fluorescence (AID 1097).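 Note: probe is a biotinylated anti-EGFR antibody binding compounds printed on slides; score combines fluorescence near 667 nm and signal to noise of each spot.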 The settings on record: higher = more signal.

Sequence of Torsin-1A-interacting protein 2 (Homo sapiens) (Q8NFQ8 whole entry, looked up): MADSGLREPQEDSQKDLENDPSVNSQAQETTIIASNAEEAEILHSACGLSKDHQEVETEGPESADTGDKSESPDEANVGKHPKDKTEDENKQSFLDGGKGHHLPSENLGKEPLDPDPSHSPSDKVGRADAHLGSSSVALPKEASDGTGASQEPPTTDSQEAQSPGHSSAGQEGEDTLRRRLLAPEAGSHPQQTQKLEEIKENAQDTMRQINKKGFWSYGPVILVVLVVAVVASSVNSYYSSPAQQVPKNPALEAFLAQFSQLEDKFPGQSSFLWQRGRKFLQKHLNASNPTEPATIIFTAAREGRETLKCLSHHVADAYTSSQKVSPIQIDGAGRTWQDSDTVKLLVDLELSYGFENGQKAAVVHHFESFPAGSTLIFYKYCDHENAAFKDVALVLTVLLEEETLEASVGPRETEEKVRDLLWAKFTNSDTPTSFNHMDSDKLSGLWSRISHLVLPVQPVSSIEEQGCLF
Sequence of Neurogenic locus notch homolog protein 3 (Homo sapiens) (Q9UM47 whole entry, looked up): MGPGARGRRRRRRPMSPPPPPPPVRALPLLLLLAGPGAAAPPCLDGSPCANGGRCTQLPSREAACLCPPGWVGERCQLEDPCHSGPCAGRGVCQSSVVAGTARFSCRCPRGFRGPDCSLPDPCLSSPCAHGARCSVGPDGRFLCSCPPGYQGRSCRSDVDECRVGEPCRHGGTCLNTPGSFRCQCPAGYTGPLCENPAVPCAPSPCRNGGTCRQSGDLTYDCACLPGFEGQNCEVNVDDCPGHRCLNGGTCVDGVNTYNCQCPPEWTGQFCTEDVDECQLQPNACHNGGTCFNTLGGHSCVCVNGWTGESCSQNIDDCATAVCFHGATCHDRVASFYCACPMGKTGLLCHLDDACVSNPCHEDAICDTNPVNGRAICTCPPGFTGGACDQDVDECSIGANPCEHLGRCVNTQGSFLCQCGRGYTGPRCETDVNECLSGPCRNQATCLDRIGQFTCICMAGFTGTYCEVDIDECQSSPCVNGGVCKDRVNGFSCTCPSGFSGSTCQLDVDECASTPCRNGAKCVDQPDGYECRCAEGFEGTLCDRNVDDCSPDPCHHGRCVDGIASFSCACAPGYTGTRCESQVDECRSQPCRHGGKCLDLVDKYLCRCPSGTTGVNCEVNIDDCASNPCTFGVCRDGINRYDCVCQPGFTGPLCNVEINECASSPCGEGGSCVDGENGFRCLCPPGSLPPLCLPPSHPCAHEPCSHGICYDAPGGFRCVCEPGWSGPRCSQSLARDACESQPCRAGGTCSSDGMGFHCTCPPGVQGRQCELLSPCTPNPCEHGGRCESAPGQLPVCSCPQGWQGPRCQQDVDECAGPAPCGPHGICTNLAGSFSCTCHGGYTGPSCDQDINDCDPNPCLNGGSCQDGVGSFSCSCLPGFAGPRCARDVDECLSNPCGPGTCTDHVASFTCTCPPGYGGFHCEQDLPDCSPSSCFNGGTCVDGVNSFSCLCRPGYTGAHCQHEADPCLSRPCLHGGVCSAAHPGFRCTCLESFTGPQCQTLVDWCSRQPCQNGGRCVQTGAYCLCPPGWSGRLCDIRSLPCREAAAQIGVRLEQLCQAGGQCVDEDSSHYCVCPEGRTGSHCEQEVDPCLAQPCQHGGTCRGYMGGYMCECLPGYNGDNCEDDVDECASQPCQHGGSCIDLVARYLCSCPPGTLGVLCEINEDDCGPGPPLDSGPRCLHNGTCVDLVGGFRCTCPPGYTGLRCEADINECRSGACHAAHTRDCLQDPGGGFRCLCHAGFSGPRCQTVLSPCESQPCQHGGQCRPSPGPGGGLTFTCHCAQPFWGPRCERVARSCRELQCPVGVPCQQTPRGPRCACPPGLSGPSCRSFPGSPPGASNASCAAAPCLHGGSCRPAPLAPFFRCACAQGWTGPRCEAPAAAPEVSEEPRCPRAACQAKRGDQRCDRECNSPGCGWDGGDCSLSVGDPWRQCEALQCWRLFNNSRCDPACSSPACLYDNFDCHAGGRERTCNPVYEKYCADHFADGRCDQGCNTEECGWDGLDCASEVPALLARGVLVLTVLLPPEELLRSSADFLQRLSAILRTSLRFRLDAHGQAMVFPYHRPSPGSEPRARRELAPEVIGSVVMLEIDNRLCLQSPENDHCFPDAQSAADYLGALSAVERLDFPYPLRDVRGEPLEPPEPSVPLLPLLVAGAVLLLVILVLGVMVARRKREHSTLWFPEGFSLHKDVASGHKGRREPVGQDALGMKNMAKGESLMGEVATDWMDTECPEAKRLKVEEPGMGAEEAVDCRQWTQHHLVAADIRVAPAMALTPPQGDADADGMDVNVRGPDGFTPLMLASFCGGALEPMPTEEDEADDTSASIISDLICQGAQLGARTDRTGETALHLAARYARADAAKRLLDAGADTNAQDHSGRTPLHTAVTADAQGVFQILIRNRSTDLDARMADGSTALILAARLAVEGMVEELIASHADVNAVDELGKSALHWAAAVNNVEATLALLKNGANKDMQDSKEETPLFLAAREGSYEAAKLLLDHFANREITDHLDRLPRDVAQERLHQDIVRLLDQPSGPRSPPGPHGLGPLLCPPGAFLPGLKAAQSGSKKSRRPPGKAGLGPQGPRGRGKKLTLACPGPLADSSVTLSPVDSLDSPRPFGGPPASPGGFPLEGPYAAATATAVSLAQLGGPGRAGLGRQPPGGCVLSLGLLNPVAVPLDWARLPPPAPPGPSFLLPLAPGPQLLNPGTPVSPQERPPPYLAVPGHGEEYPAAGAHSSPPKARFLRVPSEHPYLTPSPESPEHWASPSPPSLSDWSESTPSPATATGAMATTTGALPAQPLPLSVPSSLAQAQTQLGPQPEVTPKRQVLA
Sequence of Pro-neuregulin-1, membrane-bound isoform (Homo sapiens) (Q02297 whole entry, looked up, the tested form may be a part, canonical isoform): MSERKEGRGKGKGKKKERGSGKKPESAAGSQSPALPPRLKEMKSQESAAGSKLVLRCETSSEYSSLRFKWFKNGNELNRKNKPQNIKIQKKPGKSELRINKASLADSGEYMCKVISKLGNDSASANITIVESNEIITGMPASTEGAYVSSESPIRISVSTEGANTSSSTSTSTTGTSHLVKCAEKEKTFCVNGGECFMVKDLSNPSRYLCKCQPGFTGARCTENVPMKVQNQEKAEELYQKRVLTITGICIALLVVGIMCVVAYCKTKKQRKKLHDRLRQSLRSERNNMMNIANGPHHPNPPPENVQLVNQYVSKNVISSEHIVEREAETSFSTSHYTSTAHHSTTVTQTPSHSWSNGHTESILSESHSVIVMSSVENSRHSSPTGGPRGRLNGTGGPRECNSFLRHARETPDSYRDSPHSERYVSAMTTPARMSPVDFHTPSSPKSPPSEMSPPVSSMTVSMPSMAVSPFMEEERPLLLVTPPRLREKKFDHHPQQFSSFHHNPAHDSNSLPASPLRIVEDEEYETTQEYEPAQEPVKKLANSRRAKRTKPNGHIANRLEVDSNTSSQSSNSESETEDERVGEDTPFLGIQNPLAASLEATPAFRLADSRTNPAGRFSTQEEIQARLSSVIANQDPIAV

Regarding `O=C1C2C=CC(C(O)c3cccc4ccccc34)N(Nc3ccccc3)C2C(=O)N1c1ccccc1` (stereo not given), the composite z-score was -0.0673 in [1]; 0.113 in [2]; 0.127 in assay [3]; 0.822 in assay [4]; 1.61 in assay [5]; 1.89 in assay [6]. Moreover, the composite z-score in assay [7] is 1.19; in assay [9], 1.55; in assay [10], -0.261; in assay [11], 1.56; in assay [15] it was 3.16; in assay [17] it was 0.343. The composite z-score was 0.428 in assay [18], 1.04 in assay [19] and -0.0271 in [20]. Further, the z-score in assay [8] is -1.41 (inactive); in assay [12], 0.487 (inactive); in [13], -0.251 (inactive); in assay [14] it was -0.0667 (inactive); in assay [16], -1.07 (inactive).
For the compound `COc1ccc([Si](C)(C)[C@@H]2[C@@H](CC(=O)N(CCO)Cc3ccccc3)O[C@]3(C(=O)N(Cc4ccc(N5CCOC5=O)cc4)c4ccccc43)[C@H]2C)cc1`, the composite z-score in assay [1] was 0.149; in assay [2] it was 0.181; in assay [3], -0.093; in assay [4], 0.222; in assay [5], 0.294; in assay [6], 0.567. The composite z-score in [7] is 1.1; in [9], 0.389; in assay [10] it was 0.113; in assay [11] it was 1.44; in assay [15], 2.13; in assay [17] it was -0.0887. Also, the composite z-score is 0.806 in assay [18], 0.643 in assay [19] and -0.0343 in assay [20]. Moreover, the z-score in assay [8] is -0.153 (inactive); in assay [12], -0.677 (inactive); in assay [13] it was 0.303 (inactive); in assay [14], 2.92 (inactive); in assay [16] it was -0.249 (inactive).
For the compound `COC(=O)C(CC#Cc1ccc2c(c1)[C@]1(C(=O)N2)[C@H](C(=O)N2CCc3cc(OC)c(OC)cc3C2)[C@H]2C(=O)O[C@H](c3ccccc3)[C@H](c3ccccc3)N2[C@@H]1c1ccc(OCCO)cc1)C(=O)OC`, the composite z-score is -0.295 in [1]; 1.53 in assay [2]; -0.145 in assay [3]; 0.945 in [4]; 1.54 in assay [5]; 1.75 in [6]. Also, the composite z-score in assay [7] was 1.31; in [9] it was 0.672; in assay [10] it was 0.0373; in assay [11], 1.55; in assay [15], 2.82; in assay [17], 0.128. In addition, the results for the composite z-score in [18], in [19] and in [20] were 1.3, 1.07 and 0.174, respectively. Besides, the z-score was 0.732 (inactive) in assay [8]; 3.22 (inactive) in [12]; 1.63 (inactive) in assay [13]; 5.29 (inactive) in assay [14]; 0.37 (inactive) in assay [16].
As for `[N-]=[N+]=NCc1ccccc1[C@H]1OC(c2ccc(OCCCO)cc2)=N[C@@]1(Cc1ccccc1N=[N+]=[N-])C(=O)NCCN1CCOCC1`, the composite z-score in assay [1] amounted to 0.0233; in assay [2], 0.0401; in assay [3] it was 0.14; in assay [4], 0.981; in assay [5] it was 1.61; in [6], 1.49. The composite z-score came to 1.1 in assay [7]; 1.21 in assay [9]; 0.113 in [10]; 1.54 in [11]; 3.43 in assay [15]; 0.328 in assay [17]. The composite z-score in assay [18] is 0.476; in [19] it was 1.02; in assay [20], -0.0205. The z-score in assay [8] is 0.342 (inactive); in assay [12], 0.0051 (inactive); in [13] it was -13.9 (active); in assay [14] it was 0.355 (inactive); in assay [16], 0.72 (inactive).
Turning to `C=CCC(OC(C)=O)[C@@H]1[C@@H](N(Cc2ccc(-c3ccccc3)cc2)C(=O)c2cccc3ccccc23)c2cc(OCCCO)ccc2N1C(=O)c1ccc2ccccc2n1` (stereo not given in full), the composite z-score is -0.0204 in [1]; 0.113 in assay [2]; -0.102 in assay [3]; -0.0251 in assay [4]; 0.127 in assay [5]; 0.152 in assay [6]. In addition, the composite z-score is -0.669 in assay [7]; 0.294 in assay [9]; 0.0373 in assay [10]; 0.171 in assay [11]; 0.53 in [15]; 0.0469 in [17]. The composite z-score in assay [18] is -0.0394; in [19], 0.336; in [20], 0.045. Besides, the z-score is -1.45 (inactive) in assay [8]; -0.288 (inactive) in assay [12]; -0.283 (inactive) in assay [13]; -0.291 (inactive) in assay [14]; 0.488 (inactive) in assay [16].
